From PubChem BioAssay (NCI)
About 79,000 compounds went through this panel and 15% of them were active in at least one assay; those are over-represented in the sample as a whole. Rule as the data show it: active = growth inhibition above about 70%; inactive = the rest. Where a SMILES comes first, the peptide text is derived from it. [ ]: non-standard residue; d: D form. The star is where a group is joined. Cbz = O=C(OCc1ccccc1)*; Nva = CCC[CH](N)C(=O)O

How the values were obtained:
[1] = NCI Yeast Anticancer Drug Screen. Data for the rad50 strain (AID 155);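 also: 0% = growth of vehicle-only cultures of the same strain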; details: S. cerevisiae rad50 strain growth inhibition; at 50.0 µM; hits give high values
In short: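 Inhibition values express reduced yeast growth in compound-treated cultures relative to vehicle-treated controls.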

[2] = NCI Yeast Anticancer Drug Screen. Data for the mec2-1 strain (AID 157); details: S. cerevisiae mec2-1 strain, at 50.0 µM, hits give high values
In short: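 Vehicle-treated cultures served as reference for growth inhibition of compound-exposed mec2-1 yeast.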

[3] = NCI Yeast Anticancer Drug Screen. Data for the sgs1 mgt1 strain (AID 161);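 also: 0% = growth of cultures given vehicle only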; details: S. cerevisiae sgs1 mgt1 strain, at 50.0 µM, hits give high values
In short: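 Genetically altered yeast, compound exposure, growth inhibition relative to vehicle.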

[4] = NCI Yeast Anticancer Drug Screen. Data for the cln2 rad14 strain (AID 165);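 also: 0% = growth equal to vehicle treated cultures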; details: S. cerevisiae cln2 rad14 strain, at 50.0 µM, hits give high values
In short: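 Each compound was tested on cln2 rad14 yeast. Inhibition of growth was calculated against vehicle-exposed controls.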

[5] = NCI Yeast Anticancer Drug Screen. Data for the bub3 strain (AID 167); details: S. cerevisiae bub3 mutant strain, at 50.0 µM, hits give high values
In short: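 Steps: expose the mutant yeast strain to compound; grow alongside vehicle-treated cultures; measure growth; express inhibition against the vehicle cultures.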

[6] = NCI Yeast Anticancer Drug Screen. Data for the mlh1 rad18 strain (AID 175); details: S. cerevisiae mlh1 rad18 strain growth inhibition; at 50.0 µM; hits give high values
In short: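 Vehicle-treated cultures served as the reference for growth inhibition in a yeast strain carrying DNA damage repair alterations exposed to each compound.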

Measured: growth inhibition

CSc1n[nH]c(=O)c2nc[nH]c12
inactive: [1] -9.3% | [2] -9.2% | [3] 0.55% | [4] -34.5% | [5] 7.75% | [6] -5.2%

CC(=O)c1ccccc1C(C)c1ccc(C)c2ccccc12 (stereo unspecified)
inactive: [1] -1.65% | [2] 12.4% | [3] 6.75% | [4] -11.8% | [5] 2.95% | [6] 2.3%

CCCCCCCN1C(=O)C(O)(c2ccc(C3(O)C(=O)N(CCCCCCC)c4ccccc43)s2)c2ccccc21 (stereo unspecified)
inactive: [1] 9.35% | [2] 10.9% | [3] 4.9% | [4] 10.2% | [5] 9.7% | [6] 14.6%

COc1cc2c[n+](C)c3c(c2cc1OC)Cc1cc2c(cc1-3)OCO2
inactive: [1] -27.5% | [2] -13.2% | [3] 1.8% | [4] 18.9% | [5] -14.7% | [6] 6.25%

CC(=O)Nc1ccc(CCc2ccc(NC(C)=O)cc2)cc1
inactive: [1] -2.9% | [2] -13.7% | [3] -7.3% | [4] -60.2% | [5] 5.6% | [6] -12.3%

CN(C)N=Nc1ccc(C(=O)N/N=C/c2ccc([N+](=O)[O-])cc2)cc1
inactive: [1] -0.95% | [2] 40.5% | [3] 4.75% | [4] -5.75% | [5] 23.9% | [6] 17.9%

Clc1ccccc1/C=C/c1ccnnc1
inactive: [1] 15.8% | [2] 18.6% | [3] -3.65% | [4] 7% | [5] 1.35% | [6] 12.8%

O=S(=O)(c1ccccc1)N1CCN(S(=O)(=O)c2ccccc2)c2ccccc21
inactive: [1] 58.9% | [2] 23.9% | [3] -3.75% | [4] 3.9% | [5] 43.6% | [6] 53.9%

COc1ccc2nc3cc(Cl)ccc3c(NN3CCN(CCO)CC3)c2c1
inactive: [1] -24.1% | [2] -7.9% | [3] -20.1% | [4] 0.25% | [5] 2.3% | [6] -3.6%

Cc1ccccc1NC(=O)c1ccccc1
inactive: [1] 1.35% | [2] 2.3% | [3] -5.6% | [4] -14.7% | [5] 5.85% | [6] 3.1%

CNc1ccc(Oc2ccccc2)cc1[N+](=O)[O-]
inactive: [1] -2.2% | [2] 6.4% | [3] -11.3% | [4] -34.6% | [5] -9.9% | [6] -11%

O=c1c2cnc3c4cccnc4ccc3c2[nH]n1-c1ccccc1
inactive: [1] -22.6% | [2] 8.15% | [3] 14.2% | [4] -15.4% | [5] -9.85% | [6] -2.8%

CN(C(=S)NNC(=O)C1CCC(=O)N1)c1ccccc1 (stereo unspecified)
inactive: [1] 23.2% | [2] -2% | [3] 3.3% | [4] 13.7% | [5] 21.4% | [6] 26.9%

SCCNCc1ccccn1
inactive: [1] -22.1% | [2] -36.1% | [3] -17.4% | [4] 14.3% | [5] -37.4% | [6] -3.65%

CCCCCOCC(O)CNCCNCC(O)COCCCCC (stereo unspecified)
inactive: [1] 8% | [2] 0% | [3] 14.3% | [4] -55.6% | [5] -23.2% | [6] 0%

CCCC(NC(=O)OCc1ccccc1)C(=O)NC(C(=O)O)C(C)CC (stereo unspecified) (Cbz-[Nva]-Ile-OH; configuration not given here)
inactive: [1] 26.3% | [2] 12.4% | [3] 2.75% | [4] 29.1% | [5] 4.55% | [6] 9.6%

CSc1nc(=O)[nH]c2c1[nH]c(=O)n2-c1ccccc1
inactive: [1] 1.2% | [2] 5.85% | [3] -6.35% | [4] -15.7% | [5] 8.3% | [6] -9.05%

Cn1nc(-c2ccccc2)c(C(=O)/C=C/c2ccc(Cl)cc2)c(N2CCCC2)c1=O
inactive: [1] -5.1% | [2] -1.5% | [3] -4.9% | [4] -5.95% | [5] 14.8% | [6] -10.1%

Cc1cccc2c1NC(=O)C2=O
inactive: [1] 21.6% | [2] 8.4% | [3] -2.8% | [4] 15.7% | [5] -0.65% | [6] 13.5%

CC(=O)/C(=C/c1ccc(F)cc1)C(=O)CCN(C)C
inactive: [1] 8.15% | [2] 16.6% | [3] 20.9% | [4] 9.55% | [5] -11.5% | [6] -22.2%

Cc1cc(C)c2c(-c3ccccc3)cc(=O)[nH]c2c1
inactive: [1] -33% | [2] -16.1% | [3] -29.4% | [4] -3.55% | [5] -33.7% | [6] -51.1%

Cn1cnc([N+](=O)[O-])c1Cl
inactive: [1] 43.4% | [2] -3.6% | [3] -2.2% | [4] -7.55% | [5] 19.2% | [6] -1.1%

Nc1nc2c(c(-c3ccc(F)cc3)n1)COC/C2=C\c1ccc(F)cc1
inactive: [1] 31.5% | [2] 24% | [3] 15.2% | [4] 22.1% | [5] 40.8% | [6] 19.6%

CC12CC3CC(C)(C1)CC(N=[N+]=[N-])(C3)C2
inactive: [1] -27.4% | [2] -9.6% | [3] -12.1% | [4] 6.15% | [5] -0.8% | [6] -29.5%

O=C(O)CCCCn1cnc2c(=S)nc[nH]c21
inactive: [1] -6.1% | [2] -5.85% | [3] -13.7% | [4] -7.3% | [5] -44% | [6] -5%

CCOC(=O)CCCc1ccccc1
inactive: [1] -13.2% | [2] -32.5% | [3] -2.65% | [4] 32.2% | [5] 4.05% | [6] -2.25%

COC(=O)C(=O)C(C(=O)C(=O)Nc1ccccc1C(N)=O)c1nc2ccc(C(=O)c3ccccc3)cc2[nH]c1=O (stereo unspecified)
inactive: [1] -3.9% | [2] 20% | [3] -7.4% | [4] -17.1% | [5] -6.1% | [6] 9.5%

Cc1nnc(N)c(C#N)c1C
inactive: [1] -8.45% | [2] 2.3% | [3] 16.6% | [4] -56.9% | [5] 4.45% | [6] -1.85%

CC(=O)Nc1c(F)c(F)c(F)c(F)c1F
inactive: [1] 20.1% | [2] 2.2% | [3] -11.7% | [4] -35% | [5] 14.3% | [6] -13.1%

O=C(O)c1cc2c(c3c1CCCC3)CCC1CCCC21 (stereo unspecified)
inactive: [1] 13.2% | [2] 26.4% | [3] 33.4% | [4] -6.25% | [5] 20.8% | [6] 27.9%

O=C(N/N=C\c1ccc(Cl)c(Cl)c1)c1ccncc1
inactive: [1] -6.65% | [2] -1% | [3] -3.05% | [4] 5.4% | [5] -1.75% | [6] -5.7%

CCCCNC(=O)Oc1c(Cl)cc(Cl)c(Cl)c1[N+](=O)[O-]
inactive: [1] 16.2% | [2] 10.1% | [3] 17.9% | [4] 4.4% | [5] -11.1% | [6] 21.2%

O=C(O)c1cc(C(=O)O)cc(S(=O)(=O)N2CCOCC2)c1
inactive: [1] -2.1% | [2] 3.25% | [3] -3.8% | [4] -37.8% | [5] 6.05% | [6] -16.2%

COc1ccc(C(OC2OC(n3cnc4c(=S)nc(N)[nH]c43)CC2OC(C)=O)(c2ccccc2)c2ccc(OC)cc2)cc1 (stereo unspecified)
inactive: [1] 17.9% | [2] 21.9% | [3] 11.2% | [4] -54.4% | [5] 23.4% | [6] 24.4%

CN(C)Cc1ccnc(Cl)n1
inactive: [1] -16.2% | [2] 20.1% | [3] -16.8% | [4] -34.5% | [5] -13.3% | [6] -8.1%

OCCSCc1ccccc1
inactive: [1] 29.6% | [2] 0.3% | [3] -6.1% | [4] 7.2% | [5] -13.7% | [6] -1.3%

O=c1[nH]nc(Sc2ccccc2)c2nncn12
inactive: [1] 15.7% | [2] -1.05% | [3] -5.45% | [4] -16.6% | [5] -4.7% | [6] 24.6%

CCOC(=O)NC(=O)c1cn(CCCCCOC(=O)NCCCCCCNC(=O)OCCCCCn2cc(C(=O)NC(=O)OCC)c(=O)[nH]c2=O)c(=O)[nH]c1=O
inactive: [1] 20.6% | [2] 13.2% | [3] 12.6% | [4] 21.9% | [5] 6.7% | [6] 24.1%

C/C=C/C=C/C=N\O
inactive: [1] 16.6% | [2] 3.1% | [3] -6.65% | [4] -2.8% | [5] -1.45% | [6] 6.8%

COc1ccc2c(c1)[n+]([O-])c(/C(C)=N/NC(N)=S)c(C)[n+]2[O-]
inactive: [1] 65.6% | [2] 12.2% | [3] 41.6% | [4] 11.4% | [5] 61% | [6] 47.1%

Ic1ccccc1
inactive: [1] -0.9% | [2] 7.25% | [3] -41.4% | [4] -9.35% | [5] -45.8% | [6] -65.7%
